# Test results reported in PubChem BioAssay AID1688 (National Center for Advancing Translational Sciences (NCATS), 2009).
# About 2,400 (1.1%) of roughly 220,000 compounds were called active. A call without a number means that no potency is given here. Inconclusive results (about 7%) are left out. Calls come from the whole dose curve; as a rule, active = well fitted inhibition curve with a large enough effect; inconclusive = small, poorly fitted or top-dose-only effect, or effect the other way; inactive = no such curve, though single readings can be large or run the other way. This excerpt belongs to a sample that is enriched for actives.
# Test: qHTS Multiplex Assay to Identify Dual Action Probes in a Cell Model of Huntington: Aggregate Formation (GFP); note: nearly all actives have a fitted effect of over 60% in size
# Settings: PC12 HttQ103-GFP aggregates, Acumen cytometry, 40 h; series mostly up to 9.22 µM
# How it was run: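 Steps: seed 1500 PC12 HTTQ103-GFP cells/well; add tebufenozide, 100 nM final; add compound titration; add ATPLite reagent; quantify GFP aggregates by laser scanning cytometry.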
# Potency is the fitted concentration of half-maximal effect.
row,Structure (SMILES),Potency
1,CCOC(=O)c1cc(NC(=O)c2cccnc2)cc(C(=O)OCC)c1,inactive
2,O=C(Nc1ccc(N2CCN(C(=O)c3ccccc3)CC2)c(Cl)c1)c1ncn[nH]1,inactive
3,CC(NC(=S)NNS(=O)(=O)c1ccc(C(C)(C)C)cc1)c1ccccc1 (stereo not given),inactive
4,COCCN1C2=C(COC(C)(C)C2)C(=S)NC1c1ccccc1 (stereo not given),inactive
5,CCN(CC)S(=O)(=O)c1ccc(N(C)Cc2ccc(C(F)(F)F)cc2)nc1,10 µM (active)
6,CCOC(=O)CSc1nc(C)c(Oc2ccc(Cl)cc2Cl)c(=O)[nH]1,inactive
7,CCOC(=O)c1c(C)[nH]c2c1-c1ccccc1C(=O)C2=O,5.01 µM (active)
8,O=C1CC(Cc2ccc(Cl)cc2)C(=O)N1c1cc(Cl)ccn1 (stereo not given),inactive
9,CCOc1cccc(NC(=O)CC#N)c1,1.78 µM (active)
10,O=C(CCCN1C(=O)/C(=C\c2ccccc2)SC1=S)Nc1ccccc1O,inactive
11,Brc1ccc2ncnc(NCc3cccnc3)c2c1,1.78 µM (active)
12,Nc1ccc(C(=O)Nc2ccccc2N)cc1,inactive
13,CC(C)(C)c1nnc(NC(=O)C2c3ccccc3Oc3ccccc32)s1,inactive
14,Cc1ccc(N2C(=O)CN=C2Nc2nc(C)cc(C)n2)cc1,inactive
15,Cc1cccc(NC(=O)CSc2nnc(CCNC(=O)OC(C)(C)C)o2)c1C,inactive
16,O=C(O)CCCCCNc1ncnc2ccc(Br)cc12,inactive
17,O=C(Nc1ccc(N2CCOCC2)nc1)c1c(F)cccc1F,inactive
18,COC(=O)c1cc(NC(=O)c2cccnc2)ccc1N1CCOCC1,inactive
19,C/C(Cc1ccccc1)=N\NC(=O)CNC(=O)c1ccc2c(c1)OCCO2,inactive
20,O=C(NNS(=O)(=O)Cc1ccccc1)c1ccc([N+](=O)[O-])cc1,inactive
21,COC(=O)c1sc2ncccc2c1OCc1ccc(Cl)cc1Cl,inactive
22,COC(=O)C1=C(C)N(C)C(=S)NC1c1cc(OC)ccc1OC (stereo not given),inactive
23,O=C(c1ccc(=O)oc1)N1CCC(C(O)(c2ccccc2)c2ccccc2)CC1,inactive
24,Cc1ccccc1NCC(=O)N/N=C\c1ccc([N+](=O)[O-])s1,11.2 µM (active)

row,Structure (SMILES),Potency
1,Brc1ccc(C2=CC(c3ccco3)n3ncnc3N2)cc1 (stereo not given),inactive
2,CCOC(=O)c1sc(NC(=O)CSc2ncccn2)c(C#N)c1C,inactive
3,CCc1ccc(NC(=O)N2CCN(c3ccccc3)CC2)cc1,inactive
4,O=C(Nc1nnc(COc2ccccc2)s1)Nc1ccccc1F,inactive
5,COC(=O)C1=C(C)Nc2ncnn2C1c1cccnc1 (stereo not given),inactive
6,CC1CCN(c2c(NCc3ccc(C(=O)NCc4ccccc4)cc3)c(=O)c2=O)CC1,inactive
7,Oc1ccc(Cl)c2c1CCC2,inactive
8,Cc1c(NC(=O)CN2C(=O)C(=O)N(Cc3ccccc3)C2=O)c(=O)n(-c2ccccc2)n1C,inactive
9,CC[n+]1c(C)n(-c2ccccc2)c2ccc(NC(C)=O)cc21,3.98 µM (active)
10,COc1ccc2[nH]c(=S)cc(C)c2c1,inactive
11,COc1cccc(NC(=O)c2ccc(S(=O)(=O)N(C)C)cc2)c1,inactive
12,O=C(Nc1cccc(-c2nc3ccccc3[nH]2)c1)c1ccc(C(=O)Nc2cccc(-c3nc4ccccc4[nH]3)c2)cc1,inactive
13,CCc1ccc(-c2nn(-c3ccccc3)cc2CSC(=N)N)cc1,17.8 µM (active)
14,O=C(Cc1c(F)cccc1Cl)Nc1ncc([N+](=O)[O-])s1,10 µM (active)
15,Cc1ccc(Cn2c(SCC(=O)N/N=C/c3ccccc3OCC(=O)O)nc3ccccc32)cc1,inactive
16,Cc1ccc(F)cc1NC(=O)Cc1nn(C)c(=O)c2ccccc12,14.1 µM (active)
17,CCOc1ccccc1N1CN(Cc2ccccc2)CNC1=S,inactive
18,Clc1ncn(CCOc2ccccc2)c1Cl,inactive
19,FC(F)(F)c1cccc(NC(=S)Nc2cccc(Cl)c2)c1,inactive
20,Cc1oc2c(c1C(=O)N1CCOCC1)C(=O)c1ccccc1C2=O,10 µM (active)
21,COc1ccc(SCCN2CCN(CC(C)C)CCC2=O)cc1,inactive
22,COC(=O)/C=C(\Oc1ccccc1)C1(O)CCCCC1,inactive
23,COCCOCCn1cnc2ccccc21,inactive
24,CCOC(=O)c1cnc(COc2ccccc2Cl)[nH]c1=O,inactive

row,Structure (SMILES),Potency
1,Cc1cc(-c2ccc(/C=N/n3cnnc3)o2)c([N+](=O)[O-])cc1C,inactive
2,COC(=O)c1ccc(NC(=O)c2ccccc2NS(=O)(=O)c2ccccc2)cc1,11.2 µM (active)
3,COC(=O)c1ccccc1Sc1c(/C=N/OCc2ccc(Cl)cc2)c(C(F)(F)F)nn1C,inactive
4,COCCN1C(=O)N[C@@H](c2ccccc2)C(C(=O)OC)=C1C,inactive
5,CC(=O)NCC(O)c1ccc([N+](=O)[O-])cc1 (stereo not given),inactive
6,COC(=O)c1ccc(COc2ccc(/C=N/NC(=O)C(=O)Nc3ccc(OC)cc3)cc2OC)o1,inactive
7,O=C(CCCN1C(=O)/C(=C\c2ccco2)SC1=S)Nc1cccc2ccccc12,inactive
8,CCCCN(CCCC)CC(O)Cn1c2ccccc2c(=O)c2ccccc21 (stereo not given),inactive
9,CSc1nc(C)cc(SC(C(C)=O)C(=O)Nc2ccccc2)n1 (stereo not given),inactive
10,CN(c1ccccc1)S(=O)(=O)c1cc(C(=O)OCC(=O)N2CCN(C(=O)c3ccco3)CC2)ccc1Cl,inactive
11,COCCNC(=O)c1ccccc1-c1nc(-c2ccccc2Cl)no1,inactive
12,CN(C)c1cc[n+](Cc2ccccc2)cc1,7.08 µM (active)
13,CCn1c2ccccc2c2cc(NC(=O)CNC)ccc21,inactive
14,Brc1ccc(-c2nn[nH]n2)cc1,inactive
15,Cc1ccc(-n2[nH]c(C)c(/C=N/NC(=O)c3cccc([N+](=O)[O-])c3)c2=O)cc1C,5.01 µM (active)
16,COc1cccc(NC(=O)CN(C)S(=O)(=O)c2ccc(C)cc2)c1,inactive
17,COc1ccc(CS(=O)/C(Cl)=C(/Cl)C(=O)Nc2ccc(OC)nc2)cc1 (stereo not given),5.01 µM (active)
18,Cc1ccc(-c2ncc(Cl)cc2-c2ccc(S(C)(=O)=O)cc2)cn1,inactive
19,N#C/C(=C/c1ccc(-c2ccccc2[N+](=O)[O-])o1)C(=O)NCCN1CCCCC1,inactive
20,COC(=O)c1sccc1NN1C(=O)c2ccccc2C1=O,inactive
21,Cc1cc(NCc2cccnc2)no1,inactive
22,COc1ccc(-c2csc(NC3OC(=O)c4ccccc43)n2)cc1 (stereo not given),inactive
